Consider eight molecules from PubChem BioAssay (NCI).

The structures appear in SMILES notation. About 83,000 compounds went through this panel and 20% of them were active in at least one assay; those are over-represented in the sample as a whole.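 Results are percent growth after 48 hours of single-concentration exposure. 100 means growth as in untreated cells, lower positive values show inhibition; negative values down to -100 show cell death.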 Unmarked numbers belong to inactive results. Calls of active or inactive are those of the source. How the source made its calls: active means growth percent below 10; inactive means the rest.

Common to all, as to test: NCI-60 one-dose screen, 48 h (100 = growth as untreated, 0 = no growth, -100 = all killed)
Common to all, as to conditions: 10 µM unless noted

The test system of assay [1] is MOLT-4 leukemia.
Assay [2] deals with SR leukemia.
Assay [3] relates to RPMI-8226 leukemia.
Assay [4] relates to OVCAR-8 ovarian.
The test system of assay [5] is OVCAR-4 ovarian.
Assay [6] has as its system SK-OV-3 ovarian.
In assay [7] the test system is IGROV1 ovarian.
For assay [8], the system named is OVCAR-3 ovarian.
In assay [9] the test system is HS 578T breast.
In assay [10] the test system is NCI/ADR-RES ovarian.
Assay [11] has as its system T-47D breast.
The subject of assay [12] is BT-549 breast.
The subject of assay [13] is MDA-MB-435 melanoma.
Assay [14] has as its system SW-620 colon.
For assay [15], the system named is MCF7 breast.
Assay [16] relates to HCT-116 colon.
For assay [17], the system named is HCC-2998 colon.
Assay [18] has as its system KM12 colon.
Assay [19] concerns OVCAR-5 ovarian.

Turning to `CCOC(=O)[C@@H](C)C[C@H](Cc1ccccc1)NC(=O)c1nc([C@@H](C[C@H](C(C)C)N(C)C(=O)[C@@H](NC(=O)[C@H]2CCCCN2C)C(C)C)OC(C)=O)sc1CCOCc1ccccc1`, the growth in assay [1] was -2.06% (active); in [2], -36.9% (active); in [3] it was -32% (active); in assay [4], -19.3% (active); in [5], 14.9%; in assay [6], -3.36% (active). The growth in assay [7] is -4.01% (active); in assay [8] it was -53% (active); in assay [9] it was -27.9% (active); in [10], 1.07% (active); in assay [11] it was 24.7%; in assay [12] it was -50.9% (active). The growth was -58.3% (active) in [13]; 6.51% (active) in assay [14]; 5.53% (active) in assay [15]; -33.7% (active) in [16]; -59.6% (active) in assay [17]; -39.8% (active) in [18].
For `COc1cc2c(cc1OCCCCCn1c(-c3ccco3)nc3ccccc31)N=C[C@@H]1CCCN1C2=O`, the growth in [1] is 6.41% (active); in assay [2], 0.702% (active); in assay [3], 28%; in [4], 18.6%; in assay [5], 11.2%; in assay [6], 42.3%. In addition, the growth was -59.8% (active) in assay [7]; 12.9% in assay [8]; 14.7% in assay [9]; 11.2% in [10]; 27.8% in assay [11]; 18% in [12]. Further, the growth in assay [13] is -48.1% (active); in assay [14] it was 15%; in [15] it was 13.4%; in assay [16] it was 14.5%; in assay [17] it was -22.3% (active); in assay [18] it was 2.44% (active).
`COc1cc(NC(C)CCCNC2CN3CCC2CC3)c2ncccc2c1` (centres undefined): the growth in assay [1] is 74.2%; in assay [2], 84.9%; in assay [3], 72.9%; in assay [4], 75.9%; in assay [6] it was 93.4%; in assay [7] it was 69.1%. The growth was 11% in [8]; 65.2% in [9]; 96.9% in [10]; 69.9% in assay [11]; 86% in [12]; 94.3% in assay [13]. The growth in assay [14] was 72.6%; in [15] it was 0.157% (active); in assay [16], 66.4%; in [17], 75.4%; in assay [18] it was 85.5%.
As to `CC(C)[C@@H]1NC(=O)[C@]2(C)CSC(=N2)c2csc(n2)CNC(=O)C[C@@H](/C=C/CCS)OC1=O`, the growth in assay [1] is 7.47% (active); in [2], 12%; in [3] it was -15.4% (active); in [4], -11.9% (active); in [5], 27.7%; in [6], -12.6% (active). In addition, the growth in assay [7] is 0.877% (active); in assay [8], -21.3% (active); in assay [9], 7.81% (active); in [10], 52%; in assay [11], -17.9% (active); in [12], 41.7%. Moreover, the growth in [13] is 5.9% (active); in assay [14], 1.33% (active); in assay [15], 13.9%; in assay [16], -34.8% (active); in assay [17] it was -48% (active); in assay [18], 1.21% (active).
With `C/C(=C\c1cc(C(F)(F)F)nn1CCNC(=O)OC(C)(C)C)[C@@H]1C[C@@H]2O[C@]2(C)CCC[C@H](C)[C@H](O)[C@@H](C)C(=O)C(C)(C)[C@@H](O)CC(=O)O1`, the growth in assay [1] was 25.1%; in assay [2], 28.1%; in assay [3], 22.9%; in assay [4], 61.8%; in assay [5], 71.4%; in assay [6], 86.3%. In addition, the growth in assay [7] is 49.2%; in assay [8], 30.8%; in [9] it was 61.3%; in [10], 28%; in assay [11], 57.8%; in [12] it was 73.2%. Besides, the growth was -27.6% (active) in assay [13]; 34.7% in assay [14]; 31.2% in assay [15]; 23.3% in assay [16]; 57.3% in assay [17]; 20.3% in assay [18].
For the molecule `Cc1cc(-c2nc3cc(F)ccc3[se]2)cc(F)c1N`, the growth in [1] is 83.6%; in assay [2], 23.9%; in assay [3], 66.8%; in assay [4], 104%; in assay [5] it was 63.3%; in assay [6], 73.6%. The growth was 37.3% in assay [7]; 87.2% in assay [8]; 102% in assay [9]; 98.7% in assay [10]; 14.2% in [11]; 84.4% in assay [12]. Moreover, the growth in assay [13] is 101%; in [14] it was 90.7%; in assay [15] it was 2.88% (active); in [16], 71.2%; in [17], 35.5%.
For `O=C1NC(=O)C(=Cc2cn(C(=O)c3ccccc3)c3ccccc23)C(=O)N1`, the growth in assay [1] was 88.3%; in assay [2], 90.5%; in assay [3], 114%; in [4] it was 92.3%; in [19], 94.7%; in [6], 91.5%. The growth in assay [8] is 108%; in assay [9] it was 103%; in assay [10], 97.1%; in assay [11], 95.2%; in [12], 105%; in assay [13] it was 105%. Moreover, the growth in [14] is 93.7%; in assay [15] it was 89.4%; in [16] it was 102%; in assay [17], 93.4%; in [18] it was 108%.
For the molecule `CCC1(C)CC(CCNCc2ccccc2O)(c2ccc(C)cc2)CCO1` (centres undefined), the growth in [1] is 101%; in assay [2], 96%; in [3] it was 98.2%; in [4] it was 103%; in assay [5] it was 100%; in [6], 112%. The growth was 95.6% in assay [7]; 105% in assay [8]; 104% in [9]; 103% in assay [11]; 101% in assay [12]; 100% in assay [13]. Also, the growth is 97.3% in [15], 109% in [16], 117% in assay [17] and 107% in assay [18].
